Measurements from the supplement of paper PMC10849652.
Of roughly 8,800 targets only a part is listed; those with a hit were picked by preference. About 0.5% of all pairs of compound and target were hits. Unmarked numbers belong to inactive results.

Assays:
Assay in all cases: log2 fold change, soluble protein after heating vs DMSO (PISA); higher = thermal stabilisation; K562 lysate, 10 uM; active = over 0.2 and 3.5 SD of the protein, either way, in both replicates (recomputed)
vemurafenib = compound: CCCS(=O)(=O)Nc1ccc(F)c(C(=O)c2c[nH]c3ncc(-c4ccc(Cl)cc4)cc23)c1F [vemurafenib]
In short: (§1)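 K562 pellets were dounce-homogenised in PBS pH 7.4 with 1 mM MgCl2, and the crude extract at 1 mg/mL protein was treated with 10 μM compound for 30 min. Aliquots were heated for 3 min across 48°C-58°C, pooled, and brought to 0.5% NP-40 at 4°C; soluble protein was the supernatant after 21,000xg for 90 min. Soluble protein was quantified by TMTpro 16plex LC-MS/MS with channel sums equalised, and reported as log2 fold change in thermal stability against DMSO controls, with values from duplicates.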

[1] = compound: CCCS(=O)(=O)Nc1ccc(F)c(C(=O)c2c[nH]c3ncc(Cl)cc23)c1F
In short: as §1

barasertib = compound: CCN(CCCOc1ccc2c(Nc3cc(CC(=O)Nc4cccc(F)c4)[nH]n3)ncnc2c1)CCOP(=O)(O)O [barasertib]
In short: as §1

[2] = compound: CC[C@@H]1C(=O)N(C)c2cnc(Nc3ccc(C(=O)NC4CCN(C)CC4)cc3OC)nc2N1C1CCCC1
In short: as §1

volasertib = compound: CC[C@@H]1C(=O)N(C)c2cnc(Nc3ccc(C(=O)N[C@H]4CC[C@H](N5CCN(CC6CC6)CC5)CC4)cc3OC)nc2N1C(C)C [volasertib]
In short: as §1

[3] = compound: CCn1c(C(=O)N(C2CC2)C2CC2)cc2c3c(ncn3C)c(Nc3cc(C)n(C)n3)nc21
In short: as §1

[4] = compound: CCn1cc(-c2ccnc3[nH]c(-c4cccc(CN(C)C)c4)cc23)c(-c2ccc(NC(=O)N(C)C)cc2)n1
In short: as §1

[5] = compound: CN1CCC(CNc2ccc3ncc(-c4cccc(OC(F)(F)F)c4)n3n2)CC1
In short: as §1

saracatinib = compound: CN1CCN(CCOc2cc(OC3CCOCC3)c3c(Nc4c(Cl)ccc5c4OCO5)ncnc3c2)CC1 [saracatinib]
In short: as §1

sotrastaurin = compound: CN1CCN(c2nc(C3=C(c4c[nH]c5ccccc45)C(=O)NC3=O)c3ccccc3n2)CC1 [sotrastaurin]
In short: as §1

Sequence of UniProt Q8NBU5 (Q8NBU5 whole entry, looked up): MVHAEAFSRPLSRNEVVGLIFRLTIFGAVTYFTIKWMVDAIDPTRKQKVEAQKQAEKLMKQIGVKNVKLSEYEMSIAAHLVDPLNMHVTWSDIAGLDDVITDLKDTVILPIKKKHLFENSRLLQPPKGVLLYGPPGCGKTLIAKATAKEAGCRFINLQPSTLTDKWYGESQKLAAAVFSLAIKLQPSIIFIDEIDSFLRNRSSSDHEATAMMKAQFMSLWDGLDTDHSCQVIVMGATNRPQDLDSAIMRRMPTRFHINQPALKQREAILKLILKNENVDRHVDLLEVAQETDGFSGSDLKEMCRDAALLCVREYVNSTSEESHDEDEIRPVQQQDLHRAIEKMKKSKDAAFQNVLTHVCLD
Sequence of UniProt P55211 (P55211 whole entry, looked up): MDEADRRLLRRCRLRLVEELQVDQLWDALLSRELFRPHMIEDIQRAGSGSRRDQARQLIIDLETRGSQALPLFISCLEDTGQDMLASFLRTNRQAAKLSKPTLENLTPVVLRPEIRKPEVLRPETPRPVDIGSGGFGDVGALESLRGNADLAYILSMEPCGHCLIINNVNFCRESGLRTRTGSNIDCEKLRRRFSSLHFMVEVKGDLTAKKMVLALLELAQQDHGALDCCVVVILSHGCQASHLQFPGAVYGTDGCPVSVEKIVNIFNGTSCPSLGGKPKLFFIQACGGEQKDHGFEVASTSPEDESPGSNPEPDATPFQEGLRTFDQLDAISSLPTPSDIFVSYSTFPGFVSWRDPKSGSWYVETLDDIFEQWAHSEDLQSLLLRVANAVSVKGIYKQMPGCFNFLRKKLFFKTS
Sequence of UniProt Q8N4Q1 (Q8N4Q1 whole entry, looked up): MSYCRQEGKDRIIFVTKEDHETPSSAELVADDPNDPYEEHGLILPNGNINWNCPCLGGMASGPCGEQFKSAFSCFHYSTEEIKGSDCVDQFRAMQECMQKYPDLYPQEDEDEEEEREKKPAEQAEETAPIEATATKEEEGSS
Sequence of UniProt P51946 (P51946 whole entry, looked up): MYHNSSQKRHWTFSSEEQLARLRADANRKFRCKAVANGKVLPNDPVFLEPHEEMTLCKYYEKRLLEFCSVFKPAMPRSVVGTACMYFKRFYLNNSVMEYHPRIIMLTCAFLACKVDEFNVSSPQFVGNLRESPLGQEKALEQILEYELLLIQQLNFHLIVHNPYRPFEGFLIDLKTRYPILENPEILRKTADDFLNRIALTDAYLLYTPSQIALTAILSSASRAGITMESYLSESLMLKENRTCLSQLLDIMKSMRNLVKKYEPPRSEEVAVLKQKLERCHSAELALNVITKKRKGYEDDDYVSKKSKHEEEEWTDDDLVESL
Sequence of UniProt P25440 (P25440 whole entry, looked up): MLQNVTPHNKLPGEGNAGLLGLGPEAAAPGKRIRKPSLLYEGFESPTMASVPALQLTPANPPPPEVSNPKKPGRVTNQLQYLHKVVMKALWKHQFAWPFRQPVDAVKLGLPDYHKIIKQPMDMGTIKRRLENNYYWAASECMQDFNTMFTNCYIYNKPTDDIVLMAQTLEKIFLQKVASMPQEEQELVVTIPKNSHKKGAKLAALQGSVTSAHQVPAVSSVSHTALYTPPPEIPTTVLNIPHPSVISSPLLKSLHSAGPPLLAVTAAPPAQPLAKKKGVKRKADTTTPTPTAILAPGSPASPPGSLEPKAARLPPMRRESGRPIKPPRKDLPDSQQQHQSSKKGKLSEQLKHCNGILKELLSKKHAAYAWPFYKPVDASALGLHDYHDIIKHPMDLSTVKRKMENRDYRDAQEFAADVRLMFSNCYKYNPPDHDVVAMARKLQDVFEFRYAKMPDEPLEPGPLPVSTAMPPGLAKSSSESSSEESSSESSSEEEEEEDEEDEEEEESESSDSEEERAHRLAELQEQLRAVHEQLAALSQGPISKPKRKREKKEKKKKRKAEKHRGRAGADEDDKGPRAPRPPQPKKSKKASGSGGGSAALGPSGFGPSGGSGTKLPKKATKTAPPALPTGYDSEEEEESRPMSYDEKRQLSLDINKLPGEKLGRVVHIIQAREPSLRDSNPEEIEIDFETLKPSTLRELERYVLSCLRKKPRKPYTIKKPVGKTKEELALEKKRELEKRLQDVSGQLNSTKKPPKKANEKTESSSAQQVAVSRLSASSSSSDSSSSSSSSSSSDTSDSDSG
Sequence of UniProt Q13111 (Q13111 whole entry, looked up): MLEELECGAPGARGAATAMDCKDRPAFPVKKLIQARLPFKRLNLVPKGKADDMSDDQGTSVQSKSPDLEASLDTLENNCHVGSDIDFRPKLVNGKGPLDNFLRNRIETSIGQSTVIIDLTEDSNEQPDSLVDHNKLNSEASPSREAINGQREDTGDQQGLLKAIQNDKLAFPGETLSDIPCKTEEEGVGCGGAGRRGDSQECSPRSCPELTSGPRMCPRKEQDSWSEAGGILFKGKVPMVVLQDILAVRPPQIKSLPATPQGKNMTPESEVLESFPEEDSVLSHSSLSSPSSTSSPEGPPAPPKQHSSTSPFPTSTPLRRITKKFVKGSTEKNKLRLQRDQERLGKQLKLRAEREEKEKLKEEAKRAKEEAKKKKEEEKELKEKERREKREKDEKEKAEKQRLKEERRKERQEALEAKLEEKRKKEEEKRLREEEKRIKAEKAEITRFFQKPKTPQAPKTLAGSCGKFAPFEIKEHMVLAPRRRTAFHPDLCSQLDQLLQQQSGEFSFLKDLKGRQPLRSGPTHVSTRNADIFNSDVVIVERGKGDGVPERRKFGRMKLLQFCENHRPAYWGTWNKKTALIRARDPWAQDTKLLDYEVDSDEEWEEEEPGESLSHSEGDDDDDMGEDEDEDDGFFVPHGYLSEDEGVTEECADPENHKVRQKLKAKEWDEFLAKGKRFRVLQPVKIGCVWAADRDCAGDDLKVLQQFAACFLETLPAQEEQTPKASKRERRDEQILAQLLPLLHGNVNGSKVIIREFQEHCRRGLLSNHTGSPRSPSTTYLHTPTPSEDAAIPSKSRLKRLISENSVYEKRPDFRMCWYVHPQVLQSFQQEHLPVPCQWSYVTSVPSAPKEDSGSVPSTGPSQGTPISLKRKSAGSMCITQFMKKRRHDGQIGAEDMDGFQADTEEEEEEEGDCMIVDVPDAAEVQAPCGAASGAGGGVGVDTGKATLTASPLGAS
Sequence of UniProt Q5VT25 (Q5VT25 whole entry, looked up): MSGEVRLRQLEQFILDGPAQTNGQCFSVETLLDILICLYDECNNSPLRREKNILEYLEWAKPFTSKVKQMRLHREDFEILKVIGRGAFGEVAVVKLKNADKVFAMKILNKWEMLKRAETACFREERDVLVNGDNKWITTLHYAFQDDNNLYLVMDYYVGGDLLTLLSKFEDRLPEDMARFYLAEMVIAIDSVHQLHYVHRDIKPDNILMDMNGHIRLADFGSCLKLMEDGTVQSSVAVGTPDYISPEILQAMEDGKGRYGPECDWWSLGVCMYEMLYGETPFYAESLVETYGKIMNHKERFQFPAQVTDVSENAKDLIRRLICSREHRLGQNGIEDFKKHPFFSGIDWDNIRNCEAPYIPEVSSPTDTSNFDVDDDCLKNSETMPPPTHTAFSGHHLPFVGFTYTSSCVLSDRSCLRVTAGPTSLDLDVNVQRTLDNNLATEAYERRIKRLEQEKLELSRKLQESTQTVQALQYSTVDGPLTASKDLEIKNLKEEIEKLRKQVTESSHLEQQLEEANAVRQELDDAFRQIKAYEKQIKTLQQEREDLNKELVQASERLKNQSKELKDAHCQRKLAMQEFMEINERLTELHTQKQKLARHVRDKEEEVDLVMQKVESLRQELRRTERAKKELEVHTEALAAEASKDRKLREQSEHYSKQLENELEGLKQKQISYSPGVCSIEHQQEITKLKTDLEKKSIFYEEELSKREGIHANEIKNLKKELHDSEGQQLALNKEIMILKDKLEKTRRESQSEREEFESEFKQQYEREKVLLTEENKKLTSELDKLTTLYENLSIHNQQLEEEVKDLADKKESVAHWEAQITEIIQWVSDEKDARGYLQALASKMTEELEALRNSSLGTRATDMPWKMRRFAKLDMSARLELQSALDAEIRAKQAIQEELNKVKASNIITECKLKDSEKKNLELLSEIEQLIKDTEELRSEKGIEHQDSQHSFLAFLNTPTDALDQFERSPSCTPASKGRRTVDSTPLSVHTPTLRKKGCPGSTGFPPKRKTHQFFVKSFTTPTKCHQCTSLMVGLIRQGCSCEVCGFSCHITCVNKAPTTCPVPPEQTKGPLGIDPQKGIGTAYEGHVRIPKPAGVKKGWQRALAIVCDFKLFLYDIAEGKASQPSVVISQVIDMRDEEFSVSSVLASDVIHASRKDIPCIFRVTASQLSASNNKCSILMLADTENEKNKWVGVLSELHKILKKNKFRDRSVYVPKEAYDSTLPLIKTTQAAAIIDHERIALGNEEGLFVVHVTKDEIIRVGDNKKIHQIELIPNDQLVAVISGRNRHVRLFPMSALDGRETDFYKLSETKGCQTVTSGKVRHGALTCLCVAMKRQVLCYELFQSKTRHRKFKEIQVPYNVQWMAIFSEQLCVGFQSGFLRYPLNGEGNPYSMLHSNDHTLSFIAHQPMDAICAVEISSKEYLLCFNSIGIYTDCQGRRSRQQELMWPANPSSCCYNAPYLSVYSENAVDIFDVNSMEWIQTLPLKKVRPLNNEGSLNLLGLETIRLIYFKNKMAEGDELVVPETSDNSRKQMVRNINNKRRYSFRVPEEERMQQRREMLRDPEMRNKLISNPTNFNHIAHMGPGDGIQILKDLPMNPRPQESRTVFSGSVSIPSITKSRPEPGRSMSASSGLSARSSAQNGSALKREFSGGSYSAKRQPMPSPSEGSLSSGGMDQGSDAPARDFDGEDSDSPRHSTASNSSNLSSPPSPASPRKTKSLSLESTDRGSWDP
Sequence of UniProt Q9UL45 (Q9UL45 whole entry, looked up): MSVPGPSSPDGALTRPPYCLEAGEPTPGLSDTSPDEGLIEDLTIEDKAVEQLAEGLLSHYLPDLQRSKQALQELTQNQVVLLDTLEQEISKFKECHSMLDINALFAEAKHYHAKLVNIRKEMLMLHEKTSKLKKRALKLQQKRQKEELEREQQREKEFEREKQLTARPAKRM

Row | Target | log2 fold change (vemurafenib) | log2 fold change [1] | log2 fold change (barasertib) | log2 fold change [2] | log2 fold change (volasertib) | log2 fold change [3] | log2 fold change [4] | log2 fold change [5] | log2 fold change (saracatinib) | log2 fold change (sotrastaurin)
1 | CDKN1B (UniProt P46527) | -0.12 | 0.004 | -0.032 | 0.063 | -0.039 | 0.099 | 0.118 | -0.119 | -0.012 | 0.015
2 | BLOC1S6 (UniProt Q9UL45) | 0.005 | 0.007 | -0.012 | 0.013 | 0.032 | 0.043 | 0.048 | 0.009 | -0.034 | -0.06
3 | BRD2 isoform 2 (UniProt P25440) | 0.033 | -0.153 | -0.053 | 0.548 (active) | 0.369 | 0.042 | 0.617 (active) | -0.066 | -0.047 | -0.1
4 | CCNK isoform 4 (UniProt O75909) | -0.013 | 0.006 | -0.028 | 0.04 | -0.009 | -0.007 | -0.185 | 0.095 | 0.049 | 0.004
5 | CHCHD2 (UniProt Q9Y6H1) | 0.076 | -0.025 | 0.011 | 0.102 | 0.086 | 0.108 | 0.16 | -0.094 | -0.011 | 0.054
6 | CHAF1A (UniProt Q13111) | 0.005 | 0.005 | 0.006 | 0.029 | 0.003 | -0.009 | 0.029 | 0.004 | 0.038 | -0.016
7 | CCNH (UniProt P51946) | -0.025 | 0.001 | -0.035 | 0.036 | 0.003 | -0.034 | 0.054 | -0.062 | -0.036 | 0.033
8 | CHCHD4 isoform 2 (UniProt Q8N4Q1) | 0.144 | 0.015 | 0.109 | 0.072 | 0.057 | -0.1 | -0.415 (active) | 0.228 | 0.05 | -0.007
9 | CCNA2 (UniProt P20248) | -0.033 | -0.004 | -0.056 | 0.022 | -0.018 | -0.03 | -0.183 | 0.169 | 0.001 | 0
10 | CCNB1 (UniProt P14635) | 0.032 | -0.021 | 0.019 | 0.03 | -0.043 | -0.031 | -0.023 | -0.012 | 0.002 | -0.038
11 | CHD3 isoform 3 (UniProt Q12873) | -0.033 | 0.009 | 0.035 | -0.02 | -0.018 | -0.039 | -0.066 | -0.027 | 0.001 | 0.004
12 | CARNMT1 (UniProt Q8N4J0) | 0.04 | 0.008 | -0.012 | -0.013 | -0.005 | -0.044 | -0.422 (active) | 0.063 | 0.04 | 0.017
13 | CDAN1 (UniProt Q8IWY9) | -0.047 | 0.004 | 0.014 | -0.093 | -0.034 | 0.031 | -0.03 | -0.012 | 0.002 | -0.005
14 | AURKAIP1 (UniProt Q9NWT8) | 0.043 | -0.124 | 0.055 | 0.071 | 0.043 | -0.129 | -0.027 | 0.129 | 0.023 | -0.055
15 | CEPT1 (UniProt Q9Y6K0) | -0.031 | 0.006 | 0.08 | -0.006 | 0.042 | -0.079 | -0.102 | 0.084 | 0.037 | -0.008
16 | CFDP1 (UniProt Q9UEE9) | -0.02 | -0.008 | -0.066 | 0.025 | 0.039 | -0.015 | -0.311 (active) | 0.105 | -0.007 | 0.024
17 | CCAR2 (UniProt Q8N163) | -0.007 | -0.004 | -0.047 | -0.01 | -0.031 | 0.01 | -0.057 | 0.032 | -0.002 | 0.007
18 | ATAD1 (UniProt Q8NBU5) | 0.052 | -0.072 | -0.008 | 0.024 | -0.018 | -0.041 | -0.04 | -0.03 | -0.031 | 0.06
19 | CAPNS1 (UniProt P04632) | -0.032 | 0.021 | 0.11 | -0.027 | 0.04 | -0.006 | -0.334 (active) | 0.07 | 0.003 | -0.012
20 | CDC42BPA isoform 6 (UniProt Q5VT25) | 0.01 | 0.036 | -0.006 | -0.111 | -0.043 | 0.021 | 0.062 | -0.118 | -0.021 | -0.023
21 | C15orf41 (UniProt Q9Y2V0) | 0.151 | 0.005 | 0.095 | -0.089 | 0.041 | -0.049 | -0.143 | 0.037 | -0.018 | -0.016
22 | BRAT1 (UniProt Q6PJG6) | 0.011 | -0.014 | 0.042 | -0.086 | -0.046 | 0.055 | -0.023 | -0.007 | 0.016 | 0.037
23 | CCT6A (UniProt P40227) | -0.026 | -0.005 | -0.03 | -0.006 | 0.024 | 0.011 | -0.024 | -0.002 | -0.004 | -0.001
24 | BCAR1 isoform 6 (UniProt P56945) | 0.038 | 0.018 | 0.015 | -0.065 | -0.018 | -0.003 | 0.064 | -0.012 | 0.032 | -0.038
25 | C12orf45 (UniProt Q8N5I9) | -0.015 | -0.017 | -0.022 | 0.009 | 0.008 | 0.023 | -0.243 | 0.116 | -0.022 | -0.026
26 | CCDC51 (UniProt Q96ER9) | 0.001 | -0.008 | 0.027 | -0.005 | 0.002 | -0.009 | 0.262 (active) | -0.422 (active) | -0.034 | -0.072
27 | CASP9 (UniProt P55211) | -0.017 | 0.001 | -0.002 | 0.025 | 0.029 | -0.061 | -0.013 | 0.005 | 0.003 | 0.045
28 | ATG13 isoform 2 (UniProt O75143) | -0.05 | 0.042 | 0.024 | 0.036 | 0.007 | 0.015 | -0.281 (active) | 0.077 | 0.005 | 0.053
29 | BNIP1 (UniProt Q12981) | 0.024 | 0 | 0.057 | -0.032 | -0.054 | -0.013 | 0.287 (active) | -0.204 | 0.032 | 0.006
30 | ATP11A (UniProt P98196) | -0.035 | -0.015 | 0.006 | 0.019 | 0.026 | 0 | -0.116 | 0.024 | -0.01 | 0.063
